Inhibition data for 39 compounds are collected here from PubChem BioAssay.

The source made the active and inactive calls. How the calls were made is not given here.

The target in this assay is Pantothenate synthetase (Mycobacterium tuberculosis (strain ATCC 25618 / H37Rv)) (UniProt P9WIL5). The assay can be described thus: Recombinant Mtb pantothenate synthetase (PanC) inhibitors, coupled enzyme, confirmatory (AID 375).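 Further: 0% = full reaction with vehicle and 100% = no enzyme background.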 To be noted: coupled enzyme assay; at 10 µM, active compounds read high.
Sequence of Pantothenate synthetase (Mycobacterium tuberculosis (strain ATCC 25618 / H37Rv)) (P9WIL5 whole entry, looked up): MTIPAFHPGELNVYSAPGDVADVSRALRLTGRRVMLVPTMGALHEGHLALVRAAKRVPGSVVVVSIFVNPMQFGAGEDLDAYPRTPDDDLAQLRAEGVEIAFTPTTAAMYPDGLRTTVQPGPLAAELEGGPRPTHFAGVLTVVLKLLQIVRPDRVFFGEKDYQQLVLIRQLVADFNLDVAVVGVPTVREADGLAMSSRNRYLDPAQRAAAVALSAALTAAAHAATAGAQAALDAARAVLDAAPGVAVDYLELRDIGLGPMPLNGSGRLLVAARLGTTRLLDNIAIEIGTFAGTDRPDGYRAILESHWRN
In the case of `Cn1c(=O)cc(OCCCC(=O)Nc2ccc3c(c2)OCCO3)c2ccccc21`, the inhibition was 1% (inactive). With `O=C1OCc2cc(NC(=O)C3CCCO3)ccc21` (centres undefined) the figure was 5% (inactive); with `CC(NC(=O)c1ccco1)C(c1cccs1)N1CCN(c2ccc(F)cc2)CC1` (centres undefined), 0% (inactive). With `Cc1ccc(Cn2c(SCC(C)C)nc3c2c(=O)n(C)c(=O)n3C)cc1` the figure was 3% (inactive); with `CCC1(C)Cc2c(sc3nc(SCC(=O)O)[nH]c(=O)c23)CO1` (centres undefined), 0% (inactive); with `CC(C)Cn1c(-c2ccc(F)cc2)n[nH]c1=S`, 0% (inactive). The figure for `COc1ccc(CCNC(=O)C2=COCCO2)cc1` is 0% (inactive). On to `CCOC(=O)C1=C(C)N(C)C(C)=C(C(=O)OCC)C1c1cccnc1`, for which the inhibition is 2% (inactive). With `CCOC(=O)c1c(-c2cccs2)csc1NC(=O)CCCC(=O)O` the figure was 0% (inactive); with `CCOC(=O)N1CCC(c2cc(=O)n3[nH]cc(C(=O)OC)c3n2)CC1`, 0% (inactive). The figure for `COc1cc(OC)c(C(=O)Nc2ccc(N(C)C)cc2)cc1OC` is 4% (inactive). With `Cn1c(=O)c2c3c(sc2n2c(SCC(=O)c4ccc(Cl)cc4)nnc12)COC(C)(C)C3` the figure was 0% (inactive).

For the compound `Cc1cc(C)n2cc(CSCc3ccco3)nc2n1`, the inhibition was 2% (inactive). The figure for `CC1CN(C(=O)c2cc3cc(Cl)cc(Cl)c3oc2=O)CC(C)O1` (centres undefined) is 0% (inactive); for `Cc1cnc(C(=O)NCCc2ccc(S(=O)(=O)NC(=O)NC3CCCCC3)cc2)cn1` it is 5% (inactive); for `CN1CCN(c2oc(COc3ccc(-c4ccccc4)cc3)nc2C#N)CC1` it is 0% (inactive). With `COc1ccc(-c2[nH]nc3c2C(c2ccccc2OC(=O)N2CCOCC2)C(C#N)=C(N)O3)cc1` (centres undefined) the figure was 5% (inactive); with `Cc1oc(-c2ccccc2Cl)nc1CSCC(=O)N1CCCC1`, 1% (inactive). For the compound `CC1CCC(NC(=O)C2(C)CCC(=O)N2Cc2cccnc2)CC1` (centres undefined), the inhibition was 0% (inactive).

For `N#CC1=C(N)N(c2ccccc2)C2=C(C(=O)CCC2)C1c1cccs1` (centres undefined), the inhibition is 0% (inactive).

Take `CC1(C)CC(=O)C2=C(C1)OC(N)=C(C#N)C2C1CC=CCC1` (centres undefined): the inhibition was 1% (inactive). With `Clc1cccc(-c2nnc3sc(-c4ccccc4)nn23)c1` the figure was 0% (inactive); with `COc1ccc(-c2cc(C(F)(F)F)n3ncc(C(=O)NCC4CCCO4)c3n2)cc1` (centres undefined), 0% (inactive). Take `COc1ccccc1N(CC(=O)NC1CCCC1)C(=O)CCC(=O)Nc1cc(C)on1`: the inhibition is 0% (inactive). The figure for `C1=CC2CC1CC2CN1CCN(c2ccccc2)CC1` (centres undefined) is 5% (inactive). Turning to `CC(=O)Nc1cc(N2C(=O)CCC2=O)ccc1Cl`, the inhibition is 0% (inactive). With `Cc1ccccc1-n1nnnc1SCC(=O)Nc1ccc(S(=O)(=O)N2CCCC2)cc1` the figure was 0% (inactive); with `CCOCCCNC(=O)C1CCN(C(=O)Nc2ccc(Cl)cc2)CC1`, 3% (inactive). With `COC(=O)c1ccc(CSc2nnc(-c3ccncc3)o2)o1` the figure was 0% (inactive); with `C[C@H](NC(=O)NCc1cccs1)C(=O)O`, 0% (inactive); with `CCOC(=O)c1sc(NC(=O)C2CC=CCC2C(=O)O)nc1C` (centres undefined), 3% (inactive). With `O=C(Nc1ccc2c(c1)OCO2)N1CCN(c2ncccn2)CC1`, the inhibition is 0% (inactive).

With `CC(=O)c1cc2c(cc1NC(=O)CN1CCN(C(=O)c3ccco3)CC1)OCO2`, the inhibition is 4% (inactive). With `CN(C)S(=O)(=O)N1CCN(C(=O)N(c2ccccc2)c2ccccc2)CC1` the figure was 0% (inactive); with `COC(=O)CSc1nnc(-c2ccc(OC)cc2OC)o1`, 0% (inactive); with `OCCNC1=NCCN1`, 1% (inactive).

`COc1ccc2c(c1)C(C)=CC(C)(C)N2C(=O)CSc1nnc(-c2ccc(C)cc2)o1`: the inhibition was 0% (inactive). In the case of `O=C(NCc1ccco1)c1cc2n(n1)C(C(F)(F)F)CC(c1ccc(F)cc1)N2` (centres undefined), the inhibition is 9% (inactive). With `CCOC(=O)N1CCC(N2C(=O)c3ccccc3C2Nc2ccc3c(C)cc(=O)oc3c2)CC1` (centres undefined) the figure was 4% (inactive).
